Screening data as filed in PubChem.
HSP90 inh – HSP90 inhibitors, primary screen, cell lysate, luminescence; Rabbit reticulocyte lysate, luciferase refolding luminescence, 3 h; inhibition, % at 5.6 µM; 290,000 tested, 0.91% active;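 active = inhibition above the screen-wide mean plus 3 SD, computed separately per campaign, cut at about 16% in these data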;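 note: 0% = DMSO wells and 100% = 60 µM geldanamycin wells; inhibitors lower the luminescence because luciferase stays unfolded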
HSF1 inh – HSF1 inhibitors in luciferase reporter cells, primary screen, cell-based, NIH3T3, luminescence; NIH3T3-HGL HSE-luciferase, MG132-induced, luminescence 8 h; stronger effect = lower value; activity change, negative = inhibition, % at 7.5 µM (by protocol); 300,000 tested, 0.77% active; AID 2098, 2009;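 active = more than half of replicate wells show activity change below -50%, luminescence cut by over half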;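 note: luciferase reports HSF-1 transcriptional activity via heat shock element; 0% = median of DMSO wells and -100% = zero luminescence signal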
HSF1 activator – HSF-1 activators, primary screen, NIH3T3-HGL cells, MG132 stress, luminescence, single point; 300,000 tested, 1.7% active; activation, % at 9 µM; NIH3T3-HGL HSF-1 luciferase reporter, 8 h; 100% = twice DMSO control signal; AID 504408, 2011;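 active = mean replicate activation of at least 50% with a set share of replicates each reaching 50%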;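 note: 0% = median of the neutral control wells and 100% = twice that signal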
TWEAK Fn14 block – inhibitors of TWEAK-Fn14 signaling, primary screen, luciferase reporter cells, uHTS | TWEAK-stimulated Fn14 reporter cells, luciferase luminescence, 8 h | inhibition, % at 10 µM | 360,000 tested, 2% active; in the data active = inhibition above about 50%
EBV LMP1 NFkB – EBV LMP1-driven NF-kappaB luciferase reporter inhibitors, primary screen, cell-based, luminescence, single point. LMP1-induced NF-kappaB luciferase reporter cells. inhibition, % at 12.5 µM. 350,000 tested, 0.69% active. AID 504558, 2011; in the data active = inhibition above about 41%;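 note: 0% = neutral control wells and 100% = reference inhibitor control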
TROY signal inh – inhibitors of TROY-driven NF-kB signaling, primary screen, Q293 LMP1-TROYcd cells, NF-kB luciferase, uHTS | Q293 LMP1-TROYcd NF-kB luciferase reporter, 4 h | inhibition, % at 10 µM | 360,000 tested, 0.98% active | AID 1347056, 2019;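 active = compounds whose plate-normalised and pattern-corrected inhibition of the luciferase reporter signal at the single screening dose is 50% or more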
The depositor's hits bear a star; / = no result given. Shown are actives, neighbours in structure and some others; about 4.7% of the full set was active somewhere.

SMILES	HSP90 inh	HSF1 inh	HSF1 activator	TWEAK Fn14 block	EBV LMP1 NFkB	TROY signal inh
C/C(=C\c1ccc(N)cc1)c1nc2ccccc2[nH]1	-0.3	21.3	31.8	-8.3	-55.1	-34.8
CN(C)S(=O)(=O)N1CCN(S(=O)(=O)c2ccc3ccccc3c2)CC1	-0.1	2.8	-7.3	-6.0	7.8	-6.6
S=C(NCCC(c1ccccc1)c1ccccc1)Nc1cccc(Cl)c1	-0.6	10.7	15.4	28.9	-15.3	61.9*
COc1ccc(-n2c(C)cc(C3=NNC(=NC4CC4)SC3)c2C)cc1	11.9	/	/	-4.0	-3.1	-8.0
CCOc1ccc(/C=N/NC(=S)NC2CC3C=CC2C3)cc1 (stereo not given)	-2.8	35.1	52.6*	-32.6	-4.7	-18.0
CCOC(=O)CN1CC23C=CC(O2)C(C(=O)NC2CCCCC2)C3C1=O (stereo not given)	3.4	-89.3*	-91.7	-0.3	-12.6	-10.2
O=Cc1cn(CCC(=O)O)nc1-c1cccc(Br)c1	0.4	3.5	-0.8	5.9	-7.1	5.8
C=CCn1c(SCC(=O)Nc2sccc2C(N)=O)nc2ccccc2c1=O	-1.8	16.7	8.5	46.2	0.9	33.8
COc1ccc(-c2csc(NC(=O)Cc3ccccc3F)n2)cc1OC	-0.8	-5.9	-0.3	29.9	18.8	30.0
CCN(c1ccccc1)S(=O)(=O)c1ccc(Cl)c(NC(=O)CN(C)Cc2cccc(F)c2)c1	/	/	/	22.8	9.5	11.3
O=C(Nc1cccs1)Nc1ccc(Br)cc1F	-4.0	36.3	59.8*	25.3	-8.1	-20.4
CCOc1ccc(C=NNC(=O)c2ccc(-n3cnnn3)cc2)cc1	/	/	/	56.5*	10.4	12.6
CCOc1cc(CNc2ccc(N3CCCC3)cc2)cc(Cl)c1OC	2.1	-20.1	-36.0	59.3*	-7.6	31.6
CCOC(=O)[C@]12CCC=C1N(Cc1ccc3c(c1)OCO3)C(=O)[C@H](CC(=O)NCCc1ccccc1OC)C2	/	/	/	10.3	/	-4.5
CCON1C(=O)C2(CCCCC2)C(=O)C12C=CCCC2 (stereo not given)	/	0.5	0.5	8.9	85.5*	-3.6
CCOC(=O)N/N=C\c1ccc(C)s1	-0.2	-78.8*	-81.0	-26.4	-11.3	-36.4
CC(C)C(C(=O)NCc1ccccc1)N(CC1CCCO1)C(=O)CNS(=O)(=O)c1ccccc1 (stereo not given)	-5.2	35.6	82.7*	-17.3	3.3	3.7
COc1ccc2c3c(cccc13)C(=O)CC2	5.2	5.0	23.9	62.9*	0.8	28.1
CC1CC(C)CN(C(=O)c2cc3ccccc3o2)C1 (stereo not given)	/	12.9	16.4	-23.4	-16.5	-47.0
COc1ccc2c(c1OC)C(=O)OC2	-3.2	3.6	8.1	-3.9	-0.4	-5.3
CC1(C(=O)Nc2ccc3c(c2)OCCO3)CCN1C(=O)Cc1ccc(-c2ccccc2)cc1 (stereo not given)	/	/	/	73.6*	/	46.2
CC(Oc1ccccc1)C(=O)N=Nc1c(O)[nH]c2ccc(Br)cc12 (stereo not given)	0.2	24.8	70.0*	15.0	-5.7	5.8
O=C(OC1CCOC1=O)c1ccccc1C(=O)c1ccc(Cl)c([N+](=O)[O-])c1 (stereo not given)	/	/	/	65.8*	-6.1	23.0
COc1cc(F)ccc1-c1csc(C(O)(c2ccccc2)C(F)(F)F)n1 (stereo not given)	/	/	/	29.9	/	13.8
Cc1cc(/C=C2/C(=O)NN(c3ccccc3)C2=O)c(C)n1-c1ccc(O)cc1	-2.0	-69.2*	-69.4	88.0*	37.3	82.7*
O=C(Nc1csc([N+](=O)[O-])c1)Nc1c(Cl)cccc1Cl	3.9	15.0	21.3	-13.4	3.4	-14.3
COc1cccc(C(NC(C)=O)c2nc(-c3ccc4c(c3)OCO4)cs2)c1 (stereo not given)	/	/	/	10.0	/	-17.7
C/C(N)=C(/C#N)C(=O)CSc1nnc(-c2ccccc2Br)o1	-0.5	69.7	115.2*	73.5*	-6.1	16.5
NC(=O)CC(NC(=O)c1ccccc1)c1ccc(N2CCC(Cc3ccccc3)CC2)c([N+](=O)[O-])c1 (stereo not given)	4.8	4.8	7.2	43.5	17.7	55.2*
O=C(O)c1cccc(NC2=C(n3nnc4ccccc43)C(=O)c3ccccc3C2=O)c1	4.0	-6.1	-9.3	-3.0	-0.3	-33.9
